The term inhibition denotes the relative decrease from the control value, in per cent.

Experimental findings from PubChem BioAssay are described below.

In this experiment the target is PEG-3 (UniProt Q6IN02). The experiment can be described thus: inhibition of PEG-3 promoter-driven reporter – cell-based, HeLa, luciferase, CREF/GAPDH counter-screen panel, dose response (AID 624167). The note with it: CREF/GAPDH counter-screens; HeLa PEG-Prom luciferase reporter, overnight, run 1, dose range 1, at 100 µM (top of the series) unless noted. A general note: Counterscreens check selectivity or assay interference.
Chain of PEG-3 (Q6IN02 whole entry, looked up): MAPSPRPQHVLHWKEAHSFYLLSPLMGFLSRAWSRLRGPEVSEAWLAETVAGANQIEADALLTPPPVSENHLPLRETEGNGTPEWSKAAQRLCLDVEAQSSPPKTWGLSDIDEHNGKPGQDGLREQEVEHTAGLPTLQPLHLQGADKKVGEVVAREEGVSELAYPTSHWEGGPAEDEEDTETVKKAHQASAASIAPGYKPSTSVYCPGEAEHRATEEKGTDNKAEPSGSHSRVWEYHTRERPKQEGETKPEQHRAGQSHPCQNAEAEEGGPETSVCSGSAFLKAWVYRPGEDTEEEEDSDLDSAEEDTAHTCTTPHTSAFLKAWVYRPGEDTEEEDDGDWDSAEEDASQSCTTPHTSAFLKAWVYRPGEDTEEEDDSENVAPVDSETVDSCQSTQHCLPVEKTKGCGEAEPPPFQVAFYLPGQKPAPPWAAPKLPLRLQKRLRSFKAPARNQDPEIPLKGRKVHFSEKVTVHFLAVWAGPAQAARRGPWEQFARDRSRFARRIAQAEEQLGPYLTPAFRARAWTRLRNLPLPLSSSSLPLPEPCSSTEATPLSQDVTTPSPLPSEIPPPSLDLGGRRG
Consider `O=C(Nc1ccccc1N1CCOCC1)c1cc(-c2ccncc2)nc2ccccc12`, for which the inhibition was 93.7%. With `CCN(CC)CCn1c2ccccc2c2cnc(N)c(C#N)c21` the figure was 101%; with `CCC1CCCCN1S(=O)(=O)c1ccc(C(=O)N(CCCN(C)C)c2nc3cc4c(cc3s2)OCO4)cc1` (stereo not given), 101%; with `COC(=O)c1ccccc1-c1ccc(/C=N/Nc2nc(N3CCCC3)nc(N3CCCC3)n2)o1`, 100%. With `O=S(=O)(c1cccc(F)c1)N1CCN(c2nc(-c3cccnc3)nc3ccccc23)CC1` the figure was 26.5%; with `CC(C)(C)OC(=O)CC(S(=O)(=O)c1ccccc1)S(=O)(=O)c1ccccc1`, 102%; with `CC(C(=O)NC1CCCC1)N(C(=O)Cn1nnc(-c2ccc(F)cc2)n1)c1ccccc1F` (stereo not given), 99.3%.

Turning to `CCCOC(=O)c1cccc(Nc2nc(-c3cccnc3)nc3ccccc23)c1`, the inhibition was 99%. With `COCOCCn1cc(CN2CCS(=O)(=O)N(Cc3ccc(-c4ccc(Cl)c(Cl)c4)cc3)C(C(C)C)C2=O)nn1` (stereo not given) the figure was 92.6%; with `COc1ccc(-c2ccc3[nH]c4c(c3c2)CCN2C[C@@H]([C@H](C)O)[C@@H](N(C)C(=O)Nc3cc(Cl)cc(Cl)c3)C[C@@H]42)cc1`, 96.3%. With `N#C/C(=C\c1cccc([N+](=O)[O-])c1)C(=O)NCc1ccc(Cl)cc1` the figure was 99.3%; with `Cc1cc(/C=c2/sc3nc4ccccc4n3c2=O)c(C)n1-c1ccccn1`, 84.1%; with `Cc1cc(C(=O)CN2C(=O)c3ccccc3S2(=O)=O)c(C)n1C(C)C`, 101%. In the case of `CC(=O)Nc1cccc(NC(=O)c2cc(-c3cccnc3)nc3ccc(Cl)cc23)c1` it was 87.9%; in that of `CC1(C)CC(NC(=O)c2cccc(S(=O)(=O)N(Cc3ccccc3)c3ccccc3)c2)CC(C)(C)N1`, 101%.
